NS1 function inh: blocks influenza NS1 protein function; 0.4% of 270,000 active; Potency, µM (doses to about 46.1 µM), without a hit: at the highest dose activity, positive = more growth; calls by dose curve; also: actives are rising curves; nearly all actives have a fitted effect of over 50% in size
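OD600 was taken as the measure of yeast growth restored by compound in an NS1-expressing S. cerevisiae strain. Cells had been washed out of glucose medium and diluted 1:100 into galactose -URA medium, pH 6.0.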
Pf growth 96h: P. falciparum growth inhibition at 96 hours. P. falciparum luciferase reporter growth, 96 h. 6.9% of 320,000 active. Potency, µM (top dose mostly 28.7 µM), inactives show at the highest dose activity change, negative = inhibition, most hits filed as inhibitors. AID 504834; also: % is scaled to controls: 0 for no effect and ±100 for the full control effect
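Luminescence readout: decreased luciferase signal marks inhibited growth of reporter-expressing P. falciparum in infected red cells (2% hematocrit, 0.05% parasitemia final), exposed to compound two generations (96 h, 37 C, 5% CO2).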
AMA1 RON2 block: inhibitors of Plasmodium falciparum AMA1-RON2 interaction; AlphaScreen AMA1-biotinylated RON2 peptide binding; Potency, µM (doses to about 58.2 µM), for inactives: at the top dose activity change, negative = inhibition, usual class: inhibitors; 0.2% of 360,000 active;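 also: 0% = vehicle wells and -100% = peptide control; nearly all actives have a fitted effect of over 45% in size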
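AMA1 (3D7) with his tag at 25 nM final met compounds first, then biotinylated RON2 peptide at 25 nM; detection used donor plus acceptor beads, 10 µg/mL apiece, read by AlphaScreen after 30 min at room temperature.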
Pf growth 48h: inhibits P. falciparum growth in the first generation, 48 h; P. falciparum luciferase growth in erythrocytes, 48 h; Potency, µM (highest dose often 28.7 µM), for the others: at the highest dose activity change, negative = inhibition, usual class: inhibitors; 5.9% of 310,000 active; AID 504832; also: % is scaled to controls: 0 for no effect and ±100 for the full control effect
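Luciferase-expressing P. falciparum in infected erythrocytes (2% hematocrit, 0.1% parasitemia final) in RPMI 1640/0.5% Albumax were exposed to compound for 48 hours at 37 C, 5% CO2; growth read as luminescence.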
Sm TGR inh: blocks Schistosoma mansoni thioredoxin glutathione reductase | Potency, µM (titrated, usually from 114 µM), for the others: top-dose activity change, negative = inhibition, most hits filed as inhibitors | 3% of 360,000 active | purified TGR, DTNB reduction, TNB absorbance 405 nm | AID 485364; also: % is scaled to controls: 0 for no effect and ±100 for the full control effect; nearly all actives have a fitted effect of over 60% in size
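First, TGR (20 nM dispensed) and NADPH were mixed with compound. Second, a 15 min room-temperature incubation followed. Third, further NADPH and then DTNB were added to start the reaction. Finally, TNB absorbance was monitored kinetically.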
* hit, by the source's call; ? = inconclusive; . = not tested or not shown; [ ] = remark or other dose. A selection: hits, their analogues and other compounds. The true share with any hit is near 11%. Unless noted, calls follow the shape of the dose curve; as a rule, active = well fitted curve in the direction sought with a large enough effect; inconclusive = small, poorly fitted or top-dose-only effect, or another doubt; inactive = no such curve, though single readings can be large; an effect the other way counts as inactive or inconclusive. Potency is read from the fitted curve at half-maximal effect.

SMILES	NS1 function inh	Pf growth 96h	AMA1 RON2 block	Pf growth 48h	Sm TGR inh
CC1C(=O)C(C)C(c2ccc(Br)cc2)NC1c1ccc(Br)cc1 (stereo not given)	-39.4%	3.7µM*	0.0%	?	-6.3%
O=C(NCC(c1cccs1)N1CCOCC1)C1CCN(S(=O)(=O)c2ccccc2C(F)(F)F)CC1 (stereo not given)	-8.4%	?	0.9%	?	-17.7%
O=c1c2sc3ccccc3c2n(Cc2ccc(F)cc2Cl)c(=O)n1Cc1ccccc1	.	.	.	.	1.1%
CN1CCN(C(=O)/C(=C/c2cccc([N+](=O)[O-])c2)NC(=O)c2ccccc2)CC1	8.0%	-2.8%	2.0%	66.1%	-0.7%
O=c1cc(CN2CCN(C/C=C/c3ccccc3)CC2)c2cc(O)c(-c3ccccc3)cc2o1	14.6%	1.04µM*	2.8%	0.928µM*	-3.6%
CCN1CCN(c2cc(C)c3cc(NC(=O)Cc4ccccc4OC)ccc3n2)CC1	5.5%	?	6.2%	11.7µM*	-16.8%
CCN(Cc1ccc(OC)c(COC)c1)CC1CCCN(CCc2cccc(F)c2)C1 (stereo not given)	6.3%	?	0.0%	10.4µM*	5.4%
COc1cc(/C=N/NC(=O)c2cc(-c3ccco3)nc3ccccc23)cc(OC)c1O	8.8%	-20.2%	88.5%	?	44.7µM*
Cc1ccc(C(=O)N[C@H](C(=O)Nc2sccc2C(N)=O)C(C)C)cc1	14.7%	?	3.8%	-9.8%	-11.3%
COc1ccc(-c2csc3ncnc(N4CCN(c5ccccc5OC)CC4)c23)cc1	-23.9%	?	?	5.86µM*	12.2%
C#CCNC(=O)C1=C[C@@H](c2csc3ccccc23)C[C@@H](OCc2ccc(CO)cc2)O1	3.2%	5.22µM*	-12.8%	?	-21.4%
CCC(C)NC(=O)/C(=C/c1ccco1)c1ccccc1 (stereo not given)	16.1%	36.8%	-3.5%	?	10µM*
Cc1ccccc1Cc1ccc(Cl)nn1	.	-10.0%	9.4%	10.4µM*	-1.6%
CCn1ccc2cc(S(=O)(=O)N3CCC(C(=O)NCCc4ccc(SC)cc4)CC3)ccc21	.	.	.	.	0.2%
CCn1c(SCC(=O)Nc2ccccc2)nnc1-c1ccc(S(=O)(=O)N2CCOCC2)cc1	-11.7%	?	1.0%	5.22µM*	0.8%
CN(Cc1nc(-c2ccc(Cl)cc2)no1)S(=O)(=O)c1ccccc1	.	.	.	.	3.7%
Cc1nc2ccccc2c(=O)n1NC(=O)c1ccc(F)cc1Cl	-3.2%	9.28µM*	-1.5%	6.6%	-5.0%
Cc1cc(C)cc(Nc2ncnc3c2nc2n3CCCC2)c1	.	.	.	.	0.5%
COc1ccc(N(C(=O)CNC(=O)c2ccco2)C(C(=O)NCC2CCCO2)c2ccc(OC)c(OC)c2)cc1 (stereo not given)	-3.8%	-10.2%	-1.8%	-30.3%	-2.8%
O=C(COc1ccc(/C=N/NC(=O)c2ccncc2)cc1)Nc1cccc([N+](=O)[O-])c1	5.4%	?	13.2%	-1.9%	3.0%
COC(=O)c1cc2n3ccccc3c(C)c(-c3ccccc3)c-2c1C(=O)OC	21.2%	9.28µM*	-13.8%	.	-37.5%
CCc1cccc(-n2nnc(-c3nc(-c4ccccc4Cl)no3)c2N)c1	.	.	.	.	2.8%
CCOc1ccc(C(C(=O)NCC2CCCO2)N(C(=O)c2snc(C(N)=O)c2N)c2ccc(F)cc2)cc1 (stereo not given)	9.9%	21.2%	-0.6%	?	2.4%
Cc1cc(NCCCN2CCOCC2)n2nc(C)c(-c3ccc(F)cc3)c2n1	-6.9%	-13.0%	?	7.38µM*	1.7%
CCOc1ccc(OCC(O)CN2CCc3ccccc3C2)cc1 (stereo not given)	-0.1%	-1.7%	-8.1%	.	9.2%
SMILES	NS1 function inh	Pf growth 96h	AMA1 RON2 block	Pf growth 48h	Sm TGR inh
COc1cccc(NC(=O)CNC(=O)N2CC(=O)Nc3ccccc32)c1	-2.6%	49.4%	0.0%	60.7%	-12.1%
O=C1/C(=C/c2ccccc2Cl)SC(=S)N1CCC(=O)N1CCCCC1CCO (stereo not given)	-9.7%	?	-10.9%	?	-2.4%
Cc1ccc(CNC(=O)Cn2ccn(-c3ccc(F)c(F)c3)c(=O)c2=O)cc1	.	.	.	.	-22.5%
N=c1ccn(Cc2ccc([N+](=O)[O-])cc2)cc1	1.6%	?	-19.7%	4.15µM*	24.3%
CCn1c(SCC(=O)Nc2nc(-c3ccc(C)cc3)cs2)nnc1-c1ccccc1	-0.2%	.	-4.3%	.	-12.5%
COc1cccc2[nH]c3c(N4CCCCC4)ncnc3c12	-11.6%	23.4%	11.3%	?	-0.4%
CC(=O)c1c(C)[nH]c(C(=O)Nc2cccc(S(=O)(=O)N3CCOCC3)c2)c1C	0.8%	-3.5%	-5.9%	-7.7%	-6.0%
N#CC1=C(N)C(C#N)(C#N)[C@H](c2c(F)cccc2F)[C@H]2CC3(CC=C12)OCCO3	?	78.7%	20.4%	5.22µM*	?
Cc1ccc(NC(=O)C[n+]2cc(-c3ccccc3)n3c2CCC3)cc1	3.6%	2.08µM*	1.3%	10.4µM*	4.7%
CCOC(=O)C(C)n1cnc2c(nnn2Cc2ccc(C)cc2)c1=O (stereo not given)	4.3%	5.0%	11.9%	-7.3%	6.2%
CN1C(=O)C(O)(CC(=O)/C=C/c2ccco2)c2cc(Br)ccc21 (stereo not given)	-0.1%	?	12.2%	?	17.8µM*
Cc1cccc(N(C(=O)c2snc(C(N)=O)c2N)C(C(=O)NCC2CCCO2)c2c[nH]c3ccccc23)c1 (stereo not given)	5.5%	44.1%	-17.4%	?	-0.3%
O=C1c2ccccc2NC(c2ccc(Cl)cc2Cl)N1Cc1ccccc1 (stereo not given)	18.0%	?	0.9%	.	6.5%
CCOc1ccc(NC(=O)Cn2cc(C(=O)c3ccc(CC)cc3)c(=O)c3cc4c(cc32)OCO4)cc1	.	.	.	.	-5.9%
CCCc1nn2c(=O)cc(CSCC(=O)Nc3nnc(CC)s3)nc2s1	-5.4%	10.4µM*	12.3%	-15.6%	2.6%
CC(C)(C)Cc1nnc(NC(=O)CCC2CCCCC2)s1	-1.5%	2.0%	-20.1%	11.9%	3.6%
CCOc1ccc2nc(NC(=O)COc3ccc(N(C)S(=O)(=O)c4ccc(C)cc4)cc3)sc2c1	0.7%	?	0.0%	2.33µM*	-0.2%
O=C(Nc1cc(C(F)(F)F)ccc1N1CCOCC1)c1ccc(Cl)nc1	7.4%	.	-10.0%	9.28µM*	-0.9%
CC(C)CC(=O)Nc1ccc(-c2cn3ccsc3n2)cc1	-6.6%	13.1µM*	-22.9%	73.8%	-21.3%
COc1ccc2[nH]c(=O)c(CN(CC3CCCO3)C(=S)Nc3ccccc3)cc2c1 (stereo not given)	2.3%	256.0%	-3.4%	17.6%	11.7%
O=C1c2ccccc2C(Nc2cccnc2)N1Cc1ccccc1Cl (stereo not given)	-24.3%	2.7%	9.8%	?	-1.7%

Compound activity from PubChem BioAssay.
